Results as given in PubChem BioAssay (NCATS).
Records with an inconclusive call do not appear. Where a call stands in place of a potency, no number is given. Activity calls are given as the source filed them. Calls come from the whole dose curve; as a rule, active = well fitted curve in the direction sought with a large enough effect; inconclusive = small, poorly fitted or top-dose-only effect, or another doubt; inactive = no such curve, though single readings can be large; an effect the other way counts as inactive or inconclusive.

Tests used:
CRL-7250 = normal cell line; experiment: qHTS assay to identify novel small-molecules to repurpose for Merkel cell carcinoma treatment (AID 1296009); details: MCC and control cell lines, CellTiter-Glo viability, 72 h; series mostly up to 44.8 µM; note: nearly all actives have a fitted effect of over 60% in size
Outline: (§1)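 Dose-response viability screen; 72 hr exposure at 37 degree celsius; CellTiter-Glo added, 10 min room temperature, luminescence read; RLUs scaled between no-cell and DMSO wells.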

W2 = experiment: qHTS profiling for inhibitors of Plasmodium falciparum proliferation (AID 504749); note: nearly all actives have a fitted effect of over 60% in size; note: potency is the fitted concentration of half-maximal effect; details: P. falciparum in erythrocytes, SYBR Green DNA, 72 h; series mostly up to 28.7 µM
Outline: (§2)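 Each compound contacts P. falciparum-infected red blood cells for 72 h at 37 C; lysis buffer (Tris, EDTA, saponin, Triton X, SYBR Green I) is added and fluorescence measured next morning; values normalized to controls.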

TAB165 = experiment: as above; details: P. falciparum in erythrocytes, SYBR Green DNA, 72 h; series mostly up to 28.7 µM
Outline: as §2

MCC-13 = experiment: qHTS assay to identify novel small-molecules to repurpose for Merkel cell carcinoma treatment (AID 1296009); details: MCC and control cell lines, CellTiter-Glo viability, 72 h; series mostly up to 46 µM; note: nearly all actives have a fitted effect of over 60% in size
Outline: as §1

MCC-26 = experiment: as above; details: MCC and control cell lines, CellTiter-Glo viability, 72 h; series mostly up to 46 µM
Outline: as §1

MKL-1 = experiment: as above; details: MCC and control cell lines, CellTiter-Glo viability, 72 h; series mostly up to 46 µM
Outline: as §1

MKL-2 = experiment: as above; details: MCC and control cell lines, CellTiter-Glo viability, 72 h; series mostly up to 46 µM
Outline: as §1

NIH3T3 = experiment: as above; details: MCC and control cell lines, CellTiter-Glo viability, 72 h; at 44.8 µM (top of the series) unless noted
Outline: as §1

UISO = experiment: as above; details: MCC and control cell lines, CellTiter-Glo viability, 72 h; series mostly up to 46 µM
Outline: as §1

WaGa = experiment: as above; details: MCC and control cell lines, CellTiter-Glo viability, 72 h; series mostly up to 46 µM
Outline: as §1

C33A = experiment: Primary qHTS to identify gynecologic anti-cancer compounds using libraries of approved drugs and bioactive compounds (AID 1345084); details: Gynecologic cancer cell panel viability, ATPlite luminescence, 48 h; series mostly up to 57.5 µM; note: nearly all actives have a fitted effect of over 55% in size; note: potency is the fitted concentration of half-maximal effect
Outline: (§3)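 Cells, 1,000 per well, were allowed to settle for 16 h at 37 C before compound addition. Five concentrations were tested for 48 h, and viability was read by ATPlite luminescence after 15 min at room temperature.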

CAOV3 = experiment: as above; details: Gynecologic cancer cell panel viability, ATPlite luminescence, 48 h; series mostly up to 57.5 µM
Outline: as §3

CASKI = experiment: as above; details: Gynecologic cancer cell panel viability, ATPlite luminescence, 48 h; series mostly up to 57.5 µM
Outline: as §3

Q: `CC(=O)OCC(CCn1cnc2cnc(N)nc21)COC(C)=O` was tested. Which outcome (CRL-7250) did it give?
A: Its outcome is “inactive”.

Q: `NNCCc1ccccc1` was tested. Which outcome (CRL-7250) did it give?
A: Its outcome is “inactive”.

Q: How did the outcome (CRL-7250) turn out when `CCCNCC(O)COc1ccccc1C(=O)CCc1ccccc1` (configuration not stated) was run?
A: Its outcome is “inactive”.

Q: For `O=C1N=C(O)CN1/N=C/c1ccc(-c2ccc([N+](=O)[O-])cc2)o1`, which outcome (CRL-7250) is on record?
A: The outcome was “inactive”.

Q: `O=NN(CCCl)C(=O)NCCCl` was tested. Which outcome (CRL-7250) did it give?
A: The outcome was “inactive”.

Q: `O=NN(CCCl)C(=O)NC1CCCCC1` was tested. Which outcome (CRL-7250) did it give?
A: Its outcome is “inactive”.

Q: Which outcome (CRL-7250) does the source give for `CCCCCOC(=O)Nc1nc(=O)n([C@@H]2O[C@H](C)[C@@H](O)[C@H]2O)cc1F` here?
A: Its outcome is “inactive”.

Q: For `Cc1ccc(S(=O)(=O)NC(=O)NN2CCCCCC2)cc1`, which outcome (CRL-7250) is on record?
A: Its outcome is “inactive”.

Q: For `CC1=C(C(=O)O)N2C(=O)[C@@H](NC(=O)[C@H](N)c3ccc(O)cc3)[C@H]2SC1`, which outcome (CRL-7250) is on record?
A: The outcome was “inactive”.

Q: `CC(c1cc2ccccc2s1)N(O)C(N)=O` (configuration not stated) was tested. Which outcome (CRL-7250) did it give?
A: The outcome was “inactive”.

Q: Which outcome (CRL-7250) does the source give for `O[C@@H]1CO[C@H]2[C@@H]1OC[C@@H]2O` here?
A: The outcome was “inactive”.

Q: How did the outcome (CRL-7250) turn out when `Cc1nc(-c2ccc(OCC(C)C)c(C#N)c2)sc1C(=O)O` was run?
A: Its outcome is “inactive”.

Q: For `CC1(C)S[C@@H]2[C@H](NC(=O)Cc3ccccc3)C(=O)N2[C@H]1C(=O)O` (tested in a mixture with another compound), which outcome (CRL-7250) is on record?
A: The outcome was “inactive”.

Q: How did the outcome (CRL-7250) turn out when `CCCNC(=O)NS(=O)(=O)c1ccc(Cl)cc1` was run?
A: The outcome was “inactive”.

Q: For `OCCN(CCO)c1nc(N2CCCCC2)c2nc(N(CCO)CCO)nc(N3CCCCC3)c2n1`, which outcome (CRL-7250) is on record?
A: The outcome was “inactive”.

Q: How did the outcome (CRL-7250) turn out when `Oc1cn2c(n1)Nc1ccc(Cl)c(Cl)c1C2` was run?
A: The outcome was “inactive [at 17.4 µM]”.

Q: With `CCN(CC)CCOC(=O)C1(C2CCCCC2)CCCCC1` as the compound, how does the outcome (CRL-7250) read?
A: Its outcome is “inactive”.

Q: How did the outcome (CRL-7250) turn out when `C[C@@H](O)[C@H]1C(=O)N2C(C(=O)O)=C(S[C@@H]3CN[C@H](C(=O)N(C)C)C3)[C@H](C)[C@H]12` was run?
A: The outcome was “inactive”.

Q: With `Cc1ccc(S(=O)(=O)NC(=O)NN2CC3CCCC3C2)cc1` (configuration not stated) as the compound, how does the outcome (CRL-7250) read?
A: Its outcome is “inactive”.

Q: How did the outcome (CRL-7250) turn out when `O=C1NC(c2ccccc2)(c2ccccc2)C(=O)N1COP(=O)(O)O` was run?
A: Its outcome is “inactive”.

Q: For `CCN(CC)C(=S)SSC(=S)N(CC)CC`, which outcome (CRL-7250) is on record?
A: The outcome was “inactive”.

Q: With `CN(C)CCc1c[nH]c2ccc(C[C@H]3COC(=O)N3)cc12` as the compound, how does the outcome (CRL-7250) read?
A: The outcome was “inactive”.

Q: How did the outcome (CRL-7250) turn out when `O=C1CCC(N2C(=O)c3ccccc3C2=O)C(=O)N1` (configuration not stated) was run?
A: Its outcome is “inactive”.

Q: How did the outcome (CRL-7250) turn out when `CN(C)C(=N)N=C(N)N` was run?
A: The outcome was “inactive”.

Q: `C[C@@H]1CC(=O)NN=C1c1ccc(NN=C(C#N)C#N)cc1` was tested. Which outcome (CRL-7250) did it give?
A: Its outcome is “inactive”.

Q: Which outcome (CRL-7250) does the source give for `COc1cc(Cc2cnc(N)nc2N)cc(OC)c1OC` here?
A: Its outcome is “inactive”.

Q: For `CS(=O)(=O)OCCCCOS(C)(=O)=O`, which outcome (CRL-7250) is on record?
A: Its outcome is “inactive”.

Q: How did the outcome (CRL-7250) turn out when `Cn1ccc2cc3c(cc21)CCN3C(=O)Nc1cccnc1` was run?
A: Its outcome is “inactive [at 17.4 µM]”.

Q: For `CC(CN(C)C)CN1c2ccccc2CCc2ccccc21` (configuration not stated), which outcome (CRL-7250) is on record?
A: Its outcome is “inactive”.

Q: How did the outcome (CRL-7250) turn out when `CN(C)[C@@H]1C(=O)C(C(N)=O)=C(O)[C@@]2(O)C(=O)C3=C(O)c4c(O)ccc(Cl)c4[C@@H](O)[C@H]3C[C@@H]12` was run?
A: Its outcome is “inactive”.

Q: How did the Potency (W2) turn out when `O=c1[nH]c2ccccc2n1C1CCN(CCCC(c2ccc(F)cc2)c2ccc(F)cc2)CC1` was run?
A: Its Potency is 3.79 µM (active).

Q: `COc1ccccc1OCC(O)COC(N)=O` (configuration not stated) was tested. Which outcome (CRL-7250) did it give?
A: Its outcome is “inactive”.

Q: What does the source list for `O=c1[nH]c2ccccc2n1CCCN1CCC(n2c(=O)[nH]c3cc(Cl)ccc32)CC1`?
A: Potency (TAB165): 4.47 µM (active); Potency (W2): 6.75 µM (active); outcome (CRL-7250): inactive; Potency (MCC-13): inactive; Potency (MCC-26): inactive; Potency (MKL-1): inactive; Potency (MKL-2): inactive; outcome (NIH3T3): inactive; Potency (UISO): inactive; Potency (WaGa): inactive; Potency (C33A): inactive; Potency (CAOV3): inactive; Potency (CASKI): inactive

Q: `C=C(C)[C@H]1Cc2c(ccc3c2O[C@@H]2COc4cc(OC)c(OC)cc4[C@@H]2C3=O)O1` was tested. Which Potency (TAB165) did it give?
A: The Potency was “inactive”.

Q: And the Potency (C33A)?
A: The Potency was 0.708 µM (active).

Q: And the Potency (CASKI)?
A: The Potency was 1.26 µM (active).

Q: How did the outcome (CRL-7250) turn out when `CN1CCC[C@@H]1Cc1c[nH]c2ccc(CCS(=O)(=O)c3ccccc3)cc12` was run?
A: The outcome was “inactive”.

Q: With `COc1cc(C(C)=O)ccc1OCCCN1CCC(c2noc3cc(F)ccc23)CC1` as the compound, how does the outcome (CRL-7250) read?
A: The outcome was “inactive”.

Q: Which outcome (CRL-7250) does the source give for `CCCN[C@H]1CCc2nc(N)sc2C1` here?
A: The outcome was “inactive”.

Q: How did the outcome (CRL-7250) turn out when `CC(C(=O)O)c1cccc(C(=O)c2ccccc2)c1` (configuration not stated) was run?
A: Its outcome is “inactive”.
